Non-standard residues stand in square brackets, D forms with d. Residues, ends and D or L forms follow the SMILES beside them. Nle = CCCC[C@H](N)C(=O)O
Legend:
Settings in all cases: Compound concentration 20.0 uM
[1] = biological target: Tyrosine-protein kinase ABL1 (Homo sapiens) (UniProt P00519)
[2] = biological target: Bromodomain-containing protein 4 (Homo sapiens) (UniProt O60885)
[3] = biological target: Cyclin-dependent kinase 2 (Homo sapiens) (UniProt P24941)
[4] = biological target: Casein kinase I isoform delta (Homo sapiens) (UniProt P48730)
Chain of Casein kinase I isoform delta (Homo sapiens) (P48730 whole entry, looked up, canonical isoform): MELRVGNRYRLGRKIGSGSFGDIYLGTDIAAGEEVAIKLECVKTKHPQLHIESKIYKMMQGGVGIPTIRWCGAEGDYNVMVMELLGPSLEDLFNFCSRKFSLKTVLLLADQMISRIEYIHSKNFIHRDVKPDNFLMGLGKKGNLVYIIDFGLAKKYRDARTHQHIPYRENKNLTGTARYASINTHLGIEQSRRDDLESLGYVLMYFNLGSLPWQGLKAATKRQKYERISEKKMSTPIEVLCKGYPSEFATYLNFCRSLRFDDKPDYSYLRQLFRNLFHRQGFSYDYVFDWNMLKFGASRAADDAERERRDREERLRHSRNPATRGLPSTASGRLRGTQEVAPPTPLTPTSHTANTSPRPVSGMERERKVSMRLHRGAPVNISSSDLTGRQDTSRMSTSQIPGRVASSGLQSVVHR

[5] = biological target: Glycogen synthase kinase-3 beta (Homo sapiens) (UniProt P49841)
Chain of Glycogen synthase kinase-3 beta (Homo sapiens) (P49841 whole entry, looked up): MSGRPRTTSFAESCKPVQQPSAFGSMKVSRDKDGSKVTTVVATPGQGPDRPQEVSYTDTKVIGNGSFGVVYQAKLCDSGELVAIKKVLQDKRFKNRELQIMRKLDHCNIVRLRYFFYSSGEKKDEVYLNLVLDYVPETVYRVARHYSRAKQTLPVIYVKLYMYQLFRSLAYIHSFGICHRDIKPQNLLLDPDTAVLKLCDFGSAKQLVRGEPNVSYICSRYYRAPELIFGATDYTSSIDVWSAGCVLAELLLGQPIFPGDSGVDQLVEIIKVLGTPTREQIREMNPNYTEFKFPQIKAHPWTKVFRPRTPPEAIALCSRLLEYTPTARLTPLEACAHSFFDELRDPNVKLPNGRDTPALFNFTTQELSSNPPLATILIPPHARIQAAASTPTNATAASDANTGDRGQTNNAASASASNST

[6] = biological target: Mitogen-activated protein kinase 1 (Homo sapiens) (UniProt P28482)
Chain of Mitogen-activated protein kinase 1 (Homo sapiens) (P28482 whole entry): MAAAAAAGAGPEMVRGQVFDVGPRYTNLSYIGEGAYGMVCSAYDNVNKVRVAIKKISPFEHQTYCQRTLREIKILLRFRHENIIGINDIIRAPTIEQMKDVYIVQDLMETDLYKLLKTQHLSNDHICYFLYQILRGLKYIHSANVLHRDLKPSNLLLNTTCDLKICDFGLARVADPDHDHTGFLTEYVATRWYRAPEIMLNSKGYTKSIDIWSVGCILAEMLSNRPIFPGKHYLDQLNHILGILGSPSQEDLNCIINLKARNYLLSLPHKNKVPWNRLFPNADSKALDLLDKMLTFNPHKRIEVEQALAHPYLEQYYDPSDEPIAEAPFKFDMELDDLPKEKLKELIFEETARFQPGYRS

[7] = biological target: T1, Aurora kinase A (Homo sapiens) (UniProt O14965)
T1 sequence (whole entry): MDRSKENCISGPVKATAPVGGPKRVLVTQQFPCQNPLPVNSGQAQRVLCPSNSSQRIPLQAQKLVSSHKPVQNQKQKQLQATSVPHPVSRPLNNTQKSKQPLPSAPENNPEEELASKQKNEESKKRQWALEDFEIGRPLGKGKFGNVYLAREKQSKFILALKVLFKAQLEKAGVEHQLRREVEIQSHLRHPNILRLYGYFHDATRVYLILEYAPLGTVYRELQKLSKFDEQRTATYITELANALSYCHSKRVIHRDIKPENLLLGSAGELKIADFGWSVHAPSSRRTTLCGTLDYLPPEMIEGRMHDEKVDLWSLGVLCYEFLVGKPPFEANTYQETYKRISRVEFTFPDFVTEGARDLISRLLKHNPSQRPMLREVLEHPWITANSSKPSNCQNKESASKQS

[8] = biological target: T2, Transcription intermediary factor 1-alpha (Homo sapiens) (UniProt O15164)
T2 sequence (whole entry): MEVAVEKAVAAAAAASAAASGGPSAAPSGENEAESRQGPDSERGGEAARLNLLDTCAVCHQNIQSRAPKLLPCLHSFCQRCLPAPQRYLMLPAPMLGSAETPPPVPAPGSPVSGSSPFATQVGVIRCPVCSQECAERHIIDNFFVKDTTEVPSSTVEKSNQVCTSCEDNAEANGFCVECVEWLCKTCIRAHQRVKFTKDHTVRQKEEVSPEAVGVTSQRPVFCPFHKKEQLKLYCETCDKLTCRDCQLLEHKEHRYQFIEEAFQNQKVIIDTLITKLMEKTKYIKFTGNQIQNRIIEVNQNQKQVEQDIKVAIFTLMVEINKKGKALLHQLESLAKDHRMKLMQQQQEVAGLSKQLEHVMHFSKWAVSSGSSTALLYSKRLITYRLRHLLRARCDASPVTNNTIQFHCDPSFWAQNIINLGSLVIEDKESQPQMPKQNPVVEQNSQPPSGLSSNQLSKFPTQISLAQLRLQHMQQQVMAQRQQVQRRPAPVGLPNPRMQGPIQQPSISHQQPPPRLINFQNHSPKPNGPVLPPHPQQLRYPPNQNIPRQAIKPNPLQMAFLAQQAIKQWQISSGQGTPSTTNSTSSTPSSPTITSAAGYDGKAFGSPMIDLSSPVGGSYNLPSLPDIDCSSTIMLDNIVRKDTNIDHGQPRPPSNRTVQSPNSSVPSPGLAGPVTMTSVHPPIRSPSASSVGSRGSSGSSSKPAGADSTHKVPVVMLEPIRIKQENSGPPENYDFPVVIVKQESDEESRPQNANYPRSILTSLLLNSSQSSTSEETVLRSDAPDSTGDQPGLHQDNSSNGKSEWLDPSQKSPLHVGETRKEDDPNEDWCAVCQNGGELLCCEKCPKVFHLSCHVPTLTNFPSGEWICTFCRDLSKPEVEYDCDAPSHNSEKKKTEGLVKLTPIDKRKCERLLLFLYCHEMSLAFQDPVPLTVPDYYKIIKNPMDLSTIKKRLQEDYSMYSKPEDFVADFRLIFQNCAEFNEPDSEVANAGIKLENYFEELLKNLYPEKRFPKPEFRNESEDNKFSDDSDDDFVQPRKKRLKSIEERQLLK

Chain of Tyrosine-protein kinase ABL1 (Homo sapiens) (P00519 whole entry): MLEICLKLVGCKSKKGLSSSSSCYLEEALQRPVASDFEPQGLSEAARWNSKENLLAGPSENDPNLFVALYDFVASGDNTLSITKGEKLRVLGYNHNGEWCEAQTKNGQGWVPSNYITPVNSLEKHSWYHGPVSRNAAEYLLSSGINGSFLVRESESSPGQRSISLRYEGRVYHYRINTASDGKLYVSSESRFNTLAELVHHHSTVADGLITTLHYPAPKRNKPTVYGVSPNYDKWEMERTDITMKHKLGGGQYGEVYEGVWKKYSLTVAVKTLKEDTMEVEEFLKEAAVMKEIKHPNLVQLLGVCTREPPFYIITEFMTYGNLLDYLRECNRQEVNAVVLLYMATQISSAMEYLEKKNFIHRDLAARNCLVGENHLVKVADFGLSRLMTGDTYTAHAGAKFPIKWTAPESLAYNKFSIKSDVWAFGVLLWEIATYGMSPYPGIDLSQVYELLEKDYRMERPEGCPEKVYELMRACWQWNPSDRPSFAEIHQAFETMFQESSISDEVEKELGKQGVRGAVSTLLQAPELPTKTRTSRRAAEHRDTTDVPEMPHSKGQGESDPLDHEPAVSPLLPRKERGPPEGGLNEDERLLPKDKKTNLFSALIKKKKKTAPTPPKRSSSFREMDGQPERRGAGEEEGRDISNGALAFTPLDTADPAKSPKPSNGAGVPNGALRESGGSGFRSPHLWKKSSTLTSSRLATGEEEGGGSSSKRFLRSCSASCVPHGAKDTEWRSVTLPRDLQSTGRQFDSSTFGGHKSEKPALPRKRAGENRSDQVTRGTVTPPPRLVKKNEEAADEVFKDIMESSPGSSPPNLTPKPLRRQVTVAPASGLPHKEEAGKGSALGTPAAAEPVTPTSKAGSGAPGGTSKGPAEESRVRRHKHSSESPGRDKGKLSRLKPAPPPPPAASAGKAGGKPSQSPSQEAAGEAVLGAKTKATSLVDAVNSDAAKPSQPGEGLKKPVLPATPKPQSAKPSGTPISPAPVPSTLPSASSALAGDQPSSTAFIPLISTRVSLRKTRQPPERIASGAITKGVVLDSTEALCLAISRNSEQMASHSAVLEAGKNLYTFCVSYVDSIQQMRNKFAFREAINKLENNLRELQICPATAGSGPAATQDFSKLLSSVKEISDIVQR

Structure (SMILES) | ΔTm [1] [°C] | ΔTm [2] [°C] | ΔTm [3] [°C] | ΔTm [4] [°C] | ΔTm [5] [°C] | ΔTm [6] [°C] | ΔTm [7] [°C] | ΔTm [8] [°C]
Nc1ccc(-c2cccs2)cc1NC(=O)c1ccc(NC=O)cc1 | 0.87 | 2.75 | 1.18 | -0.53 | -0.36 | 0.54 | 0.14 | 1.27
CNc1cc(-c2cccc(Cl)c2Cl)nc(N)n1 | 0.38 | -2.61 | 0.11 | -0.27 | -0.04 | 0.22 | -2.02 | 0.28
Cc1[nH]c2c(N3CCCCC3)c(-c3ccccc3)nn2c(=O)c1-c1ccc(O)cc1 | -0.07 | 0.61 | 0.64 | -0.07 | -1.39 | 0.65 | -0.41 | -0.15
Cc1nc(-c2cnn(C)c2-c2ccc(C(F)(F)F)cn2)c2c(N3CCC3)ncnn12 | 0.74 | -3.11 | 0.08 | -0.17 | -0.34 | 0.1 | -2.46 | 0.34
CCc1c(C)nc(-c2ccc(Cl)s2)nc1Nc1ccc(CC(=O)O)cc1 | 0.97 | -2.77 | 0.44 | -0.04 | 0 | 0.51 | -0.9 | 1.46
O=C1c2ccccc2C(=O)c2oc(-c3cccnc3)nc21 | 0.81 | -2.99 | 0.36 | -0.59 | 0.34 | 0.32 | -2.61 | -0.87
CNc1nccc(CN(CC2CCNCC2)S(=O)(=O)c2ccc(S(=O)(=O)N(Cc3ccc(Cl)cc3)C3CCCC3)cc2)n1 | 0.85 | -3.15 | 0.06 | 0.31 | 0.43 | 0.57 | -2.49 | -0.52
CC(C)[C@H](NC(=O)OCc1ccccc1)C(=O)NC(CC(=O)O)C(=O)CF (stereo partly specified) | -0.18 | -3.41 | -0.73 | 0.1 | 0.35 | -0.08 | -2.03 | -1.64
O=c1[nH][nH]c(=O)c2cc(OCc3ccsc3)ccc12 | 1.93 | -2.87 | 0.73 | -0.03 | 0.96 | 0.65 | -1.5 | 0.51
CC(C)(C)OC(=O)Nc1ccc(-c2cc(C(=O)NCCCCCCC(=O)NO)no2)cc1 | -1.36 | 0 | -1.64 | -3.22 | 0 | 0 | -4.92 | -2.07
Cc1cnc(-c2ccccc2C(C)C)nc1NCc1ccc(-n2ccnn2)cc1 | 0.32 | -1.87 | -0.07 | -7.36 | 0.1 | 0.55 | -2.6 | -0.58
CCCC[C@@H](C=O)NC(=O)[C@H](CC(C)C)NC(=O)[C@H](CC(C)C)NC(C)=O (Ac-Leu-Leu-[Nle]-aldehyde) | 0.18 | -2.71 | 0.09 | 0.12 | -0.45 | 0.06 | -1.13 | -1.21
Cc1nc(F)ccc1-c1cc(Cn2ccn(C)c2=N)cc(C(=O)NCc2ccc(Cl)c(Cl)c2)c1 | 0.39 | -2.09 | -0.77 | 0.13 | -0.9 | -0.24 | -0.34 | -1.96
COc1ccc(/C=C/C(=O)NO)c(-c2ccc(-c3ccccc3)cc2)c1 | -1.93 | 2.27 | 0.43 | -0.46 | 3.08 | -9.33 | 2.77 | 3.31
NC(=O)C(CCCN=C(N)CCl)NC(=O)c1ccccc1 (stereo unspecified) | 0.36 | -3.15 | 0.18 | -0.56 | 0.08 | 0.22 | -2.39 | 1.03
O=c1[nH]c(Oc2cnn(Cc3ccccc3)c2)nc2cnccc12 | 0.64 | -2.42 | 0.14 | -0.09 | 0.35 | 0.33 | -1.07 | 0.34
O=C(CCl)Nc1ccc(S(=O)(=O)c2ccc(NC(=O)CCl)cc2)cc1 | 1.36 | -1.5 | 0 | 0.55 | 0.48 | -1.61 | -0.12 | 0.36
